# Source: paper PMC4552634, “A New Set of Chemical Starting Points with Plasmodium falciparum Transmission-Blocking Potential for Antimalarial Drug Discovery” (PLoS ONE, 2015)
# The campaign covered roughly 13,000 compounds. About 3,200 (25%) showed an effect of 50% or more. Some of the results follow.
# Test system: P. falciparum stage V gametocytes
# Set-up: BacTiter-Glo ATP luminescence viability of purified stage V gametocytes in 384-well plates, per cent inhibition versus DMSO
# Conditions: 48 h, 5 µM; inhibitor
row,SMILES,% Inhibition [%]
1,c1ccc(C2=NN=C(c3ccccn3)C3C4CC(C23)C2C3CC(c5ccccc53)C42)nc1 (stereo not drawn) [TCMDC-138248],-12.71
2,CCN(c1ccccc1)S(=O)(=O)c1ccc(OC)c(NC(=O)c2cccc(C(F)(F)F)c2)c1 [TCMDC-125343],14.96
3,O=C(NC(Nc1ccc([N+](=O)[O-])cc1)C(Cl)(Cl)Cl)c1ccc(Cl)cc1 (stereo not drawn) [TCMDC-125818],63.58
4,Cc1cc(C)c(-c2n[nH]c3c2C(c2cccc(Cl)c2)N(Cc2ccco2)C3=O)c(O)c1 (stereo not drawn) [TCMDC-125307],-65.67
5,CC(=O)c1sc(Cc2nc3ccccc3s2)nc1C [TCMDC-125337],10.02
6,O=C(NCCc1ccc(Cl)c(Cl)c1)[C@@H]1CCCN1C(=O)c1ccc(O)c(-c2ccc(Cl)c(Cl)c2)c1 [TCMDC-140871],35.67
7,CCn1c(-c2nonc2N)nc2c(-c3cccc(NC(=O)Nc4ccc5c(c4)CCC5)c3)ncc(OCCCN)c21 [TCMDC-136191],95.55
8,Cc1ccc(NC(=O)c2ccc3ncccc3c2)cc1OC1CCN(C(C)C)C1 (stereo not drawn) [TCMDC-133739],24.97
9,NS(=O)(=O)c1cccc(Nc2nc(N[C@@H]3CCNC3)nc3cc[nH]c(=O)c23)c1 [TCMDC-135057],-11.44
10,CCOC(=O)CNC(=O)N1CCN(C(=O)NCC(=O)OCC)CC1 [TCMDC-138998],-3.887
11,Cc1cc(=O)c(-c2ccc(OCc3ccc(OC(F)(F)F)cc3)cc2)c(C)[nH]1 [TCMDC-132123],25.03
12,COc1cc(C)nc2ccc(NC(=O)c3cc([N+](=O)[O-])cc([N+](=O)[O-])c3)cc12 [TCMDC-139382],32.9
13,NC1CCN(Cc2ccc(-c3cccc(-c4nc5ccccc5[nH]4)c3)cc2)C1 (stereo not drawn) [TCMDC-133879],58.35
14,O=C(c1cccs1)N(Cc1cccc(-c2ccc(CNC3CCCC3)cc2)c1)C1CCN(Cc2ccccc2)CC1 [TCMDC-140567],107
15,CCc1ccc(C2CCN(CCCCNC(=O)c3ccc(NC(=O)c4ccc(Cl)cc4)cc3)CC2)c(OC)c1 [TCMDC-138377],-11.09
16,CC1CN(Cc2ccccc2)CCN1c1ccc(NC(=O)c2ccc(F)cc2)cc1 (stereo not drawn) [TCMDC-135002],-13.42
17,C=CCOc1cccc2c1CCN(CCN1CCC(NC(=O)c3ccc(-c4ccc(Cl)cc4)cc3)CC1)C2 [TCMDC-135633],-61.81
18,NC(N)=NN=Cc1ccc2c(c1)Cc1ccccc1-2 [TCMDC-137360],-2.51
19,O=C(C=Cc1ccc(Br)cc1)NC1CCC(CN2CCC(c3c[nH]c4ccccc34)CC2)CC1 (stereo not drawn) [TCMDC-139948],31.75
20,Cc1ccc(N2C(N)=NC(N)=NC2c2ccccc2)cc1 (stereo not drawn) [TCMDC-123675],47.57
21,COc1cc(NC(=O)/C=C/c2cc(F)cc(F)c2F)cc(OCCN2CCC3(CC2)OCCO3)c1 [TCMDC-140933],-20.54

row,SMILES,% Inhibition [%]
1,C/C=C1/CN2CC[C@H]1C[C@H]2[C@H](O)c1ccnc2ccc(O)cc12 [TCMDC-138167],19.07
2,CCc1cn2c3c(cc(C(=O)N[C@@H](Cc4ccccc4)[C@H](O)CNCc4ccccc4C)cc13)N(C)S(=O)(=O)CC2 [TCMDC-135922],-22.32
3,CC(C)N(Cc1cnc(N)c(C#N)n1)c1ccc(Cl)c(Cl)c1 [TCMDC-137676],6.722
4,COc1cc2c(cc1C(F)(F)F)N(C(=O)Nc1cc(F)c(F)c(-c3cccnc3)c1)CC2 [TCMDC-139061],5.239
5,Nc1nc(N)c2c(Sc3ccccc3)cccc2n1 [TCMDC-131943],8.754
6,O=C(Nc1ccc(OC2CCN(Cc3ccsc3)CC2)c(Cl)c1)c1ccc(F)cc1 [TCMDC-134272],-4.957
7,c1ccc(C2CCN(Cc3ccc(-c4c[nH]c5nc(NC6CCCC6)ncc45)cc3)CC2)cc1 [TCMDC-133772],-64.75
8,COc1cc(C=CC(=O)N2CCC(CCN3CCC(c4c[nH]c5ccccc45)CC3)CC2)cc(OC)c1 [TCMDC-139938],103.2
9,Cc1cc(N[C@@H](CC(C)C)C(=O)NCc2cccs2)nc(NCCc2ccc(F)cc2)n1 [TCMDC-134794],46.14
10,COc1ccc2nccc([C@@H](O)CN3CCC(NC(=O)c4ccc(-c5ccccc5)s4)CC3)c2c1 [TCMDC-141106],10.46
11,CN(C)c1cccc2c(S(=O)(=O)Nc3cccc(CCN4CCC(N5CCCCC5)CC4)c3)cccc12 [TCMDC-134066],76.83
12,COc1ccc2c(c1)CC(CNC[C@H](O)c1cccc(Cl)c1)CC2 (stereo partly drawn) [TCMDC-131994],-12.5
13,COc1cc2c(cc1CCNCCCCNCCc1cc3c(cc1OC)CCCC3)CCCC2 [TCMDC-137319],108.4
14,O=C(Nc1ccc(Cl)c(C(F)(F)F)c1)N[C@H]1CCN(CCCCCNC(=O)C2CC2c2ccc(Cl)c(Cl)c2)C1 (stereo partly drawn) [TCMDC-136274],80.05
15,CC(C)CC(=O)N1CCNC[C@@H]1C(=O)NCc1ccc(Cl)c(Cl)c1 [TCMDC-141242],45.03
16,O=C(NCc1ccc(Cl)c(Cl)c1)c1ccc(-c2nc3cc(F)c(F)cc3[nH]2)cc1 [TCMDC-140460],62.28
17,O=C(Nc1ccc(C(=O)OCC2CCCN3CCCCC23)cc1)c1ccc(Cl)c(Cl)c1 (stereo not drawn) [TCMDC-124027],3.603
18,O=C(/C=C/c1ccc(Cl)c(Cl)c1)NCCCCCN1CCCN(C(=O)Nc2cc(F)cc(F)c2)CC1 [TCMDC-135751],-53.24
19,O=S(=O)(NC1CCN(c2ccnc3cc(Cl)ccc23)C1)c1ccc(C(F)(F)F)cc1 (stereo not drawn) [TCMDC-133662],-7.86
20,Cc1nc2nc(N)nc(N)c2c(C)c1Cc1cccs1 [TCMDC-137642],-3.344
21,NC(N)=NC(=O)Nc1ccc([N+](=O)[O-])c(Cl)c1 [TCMDC-137468],-7.379
